# KB-3-1 tox = qHTS assay for MDR1-selective chemotherapeutics: Primary screen using the parental adenocarcinoma cell KB-3-1. AID 1347075, 2019. Potency, µM (top dose mostly 46.1 µM), most hits filed as cytotoxic. KB-3-1 viability, CellTiter-Glo ATP luminescence, 72 h. 1.4% of 400,000 active; also: % is scaled to controls: 0 for no effect and ±100 for the full control effect; nearly all actives have a fitted effect of over 60% in size
#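 Cytotoxicity measured as CellTiter-Glo luminescence after 72 h at 37 C. Compound titrations were pinned onto drug-naive KB-3-1 parental adenocarcinoma cells grown in DMEM with 10% FBS, and normalized data fitted to concentration-response curves.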
# KB-V1 cytotox = qHTS assay for MDR1-selective chemotherapeutics: Primary screen using the drug-selected MDR subline cells KB-V1; KB-V1 MDR cells viability, CellTiter-Glo, 72 h; 3.4% of 400,000 active; Potency, µM (highest dose often 46.1 µM), most hits filed as cytotoxic; also: % is scaled to controls: 0 for no effect and ±100 for the full control effect; nearly all actives have a fitted effect of over 60% in size
#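 Cytotoxicity via CellTiter-Glo luminescence after 72 h compound exposure at 37 degrees C. Cells: drug-selected KB-V1 line, DMEM phenol-red free plus 10% FBS. Compounds tested at multiple concentrations; normalized data fitted to concentration-effect curves.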
# HT1080-NT tox = qHTS for induction of synthetic lethality in tumor cells producing 2HG: qHTS for the HT-1080-NT fibrosarcoma cell line | HT-1080-NT fibrosarcoma viability, CellTiter-Glo ATP luminescence, 48 h | Potency, µM (doses to about 46.1 µM), for inactives: at the highest dose activity, negative = less viability, hits mostly cytotoxic | 1.6% of 360,000 active;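 also: NT is the 2HG producing partner of a matched IDH1 knockdown line; 0% = DMSO-treated cells and -100% = media-only wells without cells; nearly all actives have a fitted effect of over 55% in size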
#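 Toxicity toward the 2HG-producing NT line was scored as %Activity, normalised to DMSO and no-cell wells, from CellTiter-Glo luminescence after 48 hours' treatment.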
# ATXN2 expr inh = Primary qHTS for Inhibitors of ATXN expression. Potency, µM (doses to about 57 µM), without a hit: top-dose activity change, negative = inhibition, most hits filed as inhibitors. HEK-293 ATXN2-luciferase reporter, luminescence, 24 h. 0.72% of 360,000 active. AID 1745845, 2022; also: % is scaled to controls: 0 for no effect and ±100 for the full control effect; nearly all actives have a fitted effect of over 55% in size
#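 qHTS (up to 57 uM final) was run with 24 h compound exposure of reporter cells at 37 °C. Each well was multiplexed: SteadyGlo luminescence measured ATXN2-luciferase expression after a fluorogenic Gly-Phe-AFC viability readout (25 uM final).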
# S2 tox = Viability Counterscreen for Primary qHTS for Inhibitors of ATXN expression | S2 cells (HEK-293 line with an ATXN2-luciferase reporter) viability, CellTiter-Fluor protease fluorescence, 24 h | AID 651635, 2014 | 0.49% of 400,000 active | Potency, µM (titrated, usually from 56.7 µM), usual class: cytotoxic; also: nearly all actives have a fitted effect of over 40% in size
# HT1080 IDH1KD tx = qHTS for induction of synthetic lethality in tumor cells producing 2HG: qHTS for the HT-1080-IDH1KD cell line; HT-1080 IDH1 knockdown viability, ATP luminescence, 48 h; Potency, µM (highest dose often 46.1 µM), for the others: top-dose activity, negative = toxicity, hits mostly cytotoxic; 2% of 360,000 active;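 also: 0% = DMSO wells and -100% = cell-free medium wells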
#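 Assay cells: HT-1080 with IDH1 knockdown, 750 per well, RPMI/5% FBS. Exposure: 48 h at 37 °C following 2 h pre-incubation. Read: CellTiter-Glo luminescence; fitted concentration-response, curve class assigned.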
# Starred values were filed as active, the others as inactive; i = inactive; ? = inconclusive; · = no result given; ! = a repeat was not active; [ ] = remark or other dose. This is a sample that favours compounds with a hit; in the whole collection about 6.2% have one here. Calls follow the shape of the dose curve; as a rule, active = well fitted curve in the direction sought with a large enough effect; inconclusive = small, poorly fitted or top-dose-only effect, or another doubt; inactive = no such curve, though single readings can be large; an effect the other way counts as inactive or inconclusive. Potency is read from the fitted curve at half-maximal effect.
SMILES,KB-3-1 tox,KB-V1 cytotox,HT1080-NT tox,ATXN2 expr inh,S2 tox,HT1080 IDH1KD tx
Cc1cc(=O)oc2cc(OCC3CC(c4ccc(Br)cc4)=NO3)ccc12 (configuration not stated),?,21µM*,22%,-6%,i,5%
COc1ccc(NC(=O)C2Cc3c(-c4ccc5c(c4)OCO5)ccnc3O2)cc1 (configuration not stated),9.2µM*,?,?,-10%,?,?
COc1ccc(CNC(=O)c2cc3c(=O)n(Cc4cccs4)ccc3nc2C)cc1,18µM*,i,·,?,i,·
Cc1ccc(C(=O)NC(=S)NCc2ccccc2)cc1Br,i,i,11%,4%,·,12%
COC(=O)c1ccc(COc2cccc3c2CCN(Cc2cccc(C)c2)C3=O)o1,?,16µM*,-19%,-32%,i,-24%
Cc1ccsc1C1Cc2c(C(=O)NCc3cccnc3)c(=O)cc(C)n2-c2ccccc2S1 (configuration not stated),·,·,·,·,i,·
Cc1ccc(C(C)C)c(OCC(O)CN(C)Cc2ccccc2)c1 (configuration not stated),i,i,?,-36%,?,?
CN(CC(=O)Nc1ccc(F)c(F)c1F)C(=O)CC1CCCCC1,i,15µM*,-3%,-2%,i,-9%
CCN1CCC(O)(/C=C/c2ccc(C(C)C)cc2)C(C(=O)/C=C/c2ccc(C(C)C)cc2)C1 (configuration not stated),?,?,?,?,·,21µM*
c1ccc(CCNCCCOc2cccc3ccccc23)cc1,i,i,?,?,?,?
O=S1(=O)N=C(Oc2ccc(Br)cc2)c2ccccc21,i,i,·,·,·,·
CCCCc1cc(=O)oc2cc(OCC(=O)N(CC)CC)ccc12,i,7.3µM*,3%,3%,i,5%
CN(Cc1ccccc1)Cc1cc(=O)oc2ccccc12,i,9.2µM*,-2%,25%,i,0%
CCOC(=O)/C=C/S(=O)(=O)c1ccc(NC(C)=O)cc1,15µM*,i,?,?,?,?
COc1cccc(Sc2ccccc2/C=N/NC(N)=O)c1,2.9µM*,?,?,-1%,?,?
Cc1nn(C)c(C)c1CNC(=O)/C=C/c1ccccc1F,i,18µM*,-1%,9%,?,3%
COc1cccc2sc(N(CCCN(C)C)C(=O)c3ccc(S(=O)(=O)N4CCCc5ccccc54)cc3)nc12,?,?,18µM*,?,?,?
c1ccc(CN2CCN(C(c3ccccc3)c3ccccc3)CC2)cc1,i,?,-14%,4%,i,?
CCOc1ccc(C(C(=O)NCC2CCCO2)N(C(=O)c2snc(C(N)=O)c2N)c2ccc(F)cc2)cc1 (configuration not stated),i,i,1%,-7%,i,0%
CCn1c(=O)n(CCc2ccccc2)c(=O)c2c3c(sc21)CCCC3,i,i,4%[9.24 µM],12%,i,9%
Cc1cc2c(F)c(Oc3ncnn4cc(OC[C@@H](C)O)c(C)c34)ccc2[nH]1,·,·,·,51%,·,·
CC1(C(=O)Nc2cnc3ccccc3c2)CCN1Cc1ccc(-c2ccccc2)o1 (configuration not stated),i,?,-21%,-6%,i,1%
Cc1ccc(S(=O)(=O)NCCc2nnc3ccc(SCc4ccccc4F)nn23)cc1,i,i,·,·,·,·
O=C(O)C(Cc1cc(I)c(O)c(I)c1)c1ccccc1 (configuration not stated),·,·,·,-2%,i,·
COc1cccc(CNC(=O)COC(=O)c2ccc(C(=O)c3ccccc3)cc2)c1,i,i,-3%,-8%,i,?
SMILES,KB-3-1 tox,KB-V1 cytotox,HT1080-NT tox,ATXN2 expr inh,S2 tox,HT1080 IDH1KD tx
CCC1(C2CCN(Cc3cc4ccccc4o3)CC2)NC(=O)N(CC2COc3ccccc3O2)C1=O (configuration not stated),·,·,·,·,i,·
COC(=O)/C(=C\c1cc(OC)c(OC)c(OC)c1)c1nc2ccccc2[nH]1,15µM*,?,?,-5%,i,?
CN(Cc1ccco1)C(=O)c1cc(NC(=O)C2CCC2)c2c(c1)nc(-c1ccncc1)n2C,·,·,·,·,i,·
O=C(NCc1ccccc1C(F)(F)F)c1cccc2c1C(=O)c1ccc(N3CCC(N4CCCCC4)CC3)cc1S2(=O)=O,i,?,-4%,28µM*,?,-11%
Cc1ccc(CN=C(N)Nc2nc(C)cc(C)n2)cc1,2.6µM*,i,7.3µM*,-26%,i,7.3µM*
CCSC1=C(C#N)C(c2ccccc2OC)CC(=O)N1 (configuration not stated),i,i,-4%,3%,i,-2%
COc1cccc(Nc2c(C(N)=O)cnc3c(C)cc(S(=O)(=O)c4cccc(C(=O)N(C)C)c4)cc23)c1,·,·,·,-14%[25.6 µM],·,·
Nc1cc([N+](=O)[O-])ccc1OCc1ccccc1,i,?,-3%,22%,i,-15%
CCOC(=O)n1c(=O)n(Cc2ccc(OC)cc2)c2ccccc21,16µM*,?,15µM*,-1%,i,?
C=CCN=C1CC(C)(C)CC(=O)/C1=C(\O)c1ccccc1,i,i,-20%,-7%,i,2%
CC(=O)n1cc(N(C(=O)CCl)c2ccc(Cl)cc2)c2ccccc21,?,?,2.3µM*,·,3.5µM*,6.5µM*
COc1ccc(CN2CCC3(CCC(CNC(=O)c4ccco4)O3)CC2)c(OC)c1C (configuration not stated),·,·,·,·,i,·
Cc1ccnc(SCCn2c(N3CCC(C)CC3)nc3c2c(=O)n(C)c(=O)n3C)n1,i,i,-1%[9.24 µM],6%,i,4%
COc1cccc(NC(=O)COC(=O)c2c3c(nc4ccccc24)CCC(C)C3)c1 (configuration not stated),?,2.9µM*,-5%[9.24 µM],?,?,?
